Source: PubChem BioAssay
Most compounds without a hit are left out; they make up all but 11% or so of the library.
Tau fluor counter = counter-screen for tau fibril formation inhibitors. tau K18 P301L Alexa594 fluorescence, heparin fibrillization. Potency, µM (doses to about 57.7 µM), inactives show at the top dose activity change, negative = decrease. actives 0.93% (n = 280,000). AID 1463; also: potency is read from the fitted curve at half-maximal effect; nearly all actives have a fitted effect of over 55% in size
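Human tau K18 P301L (15 uM unlabeled, 0.24 uM Alexa 594-labeled) in 100 mM sodium acetate pH 7 with 20 uM heparin, 6 hr at 37 C. ThT 30 uM added, 1 hr ambient; Alexa 594 FP and total fluorescence read at 555/632 nm.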
Sfp PPTase inh = Sfp phosphopantetheinyl transferase inhibition. AID 1490. Biochemical Sfp PPTase activity, qHTS. actives 3.5% (n = 310,000). Potency, µM, inactives show largest response in the series, negative = inhibition, usual class: inhibitors. Q9F4F7;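 also: the enzyme is Sfp with the accession as filed and its product quenches rhodamine fluorescence; potency is read from the fitted curve at half-maximal effect; 0% = enzyme reaction without inhibitor and -100% = no enzyme wells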
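Fluorescence-quenching assay: 15 nM Sfp-PPTase preincubated 15 min at room temperature with compound, then 5 uM rhodamine-CoA and 12.5 uM BHQ-2-labelled YbbR peptide added. Fluorescence (ex 525/em 598 nm) read at start and after 30 min; difference gives rate.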
Tau FP inhib = inhibitors of human tau fibril formation; P10636; K18 P301L tau heparin fibrillization, Alexa594 FP, 6 h; Potency, µM (series often up to 57.7 µM), for inactives: top-dose activity, negative = inhibition, hits mostly inhibitors; actives 0.39% (n = 280,000); AID 1468; also: potency is read from the fitted curve at half-maximal effect; nearly all actives have a fitted effect of over 55% in size
Target sequence (P10636 561-689 P618L limits assumed): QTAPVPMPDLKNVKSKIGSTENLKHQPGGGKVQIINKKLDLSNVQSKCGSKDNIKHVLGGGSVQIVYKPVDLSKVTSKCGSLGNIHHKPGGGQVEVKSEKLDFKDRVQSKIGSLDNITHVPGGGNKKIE
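Human K18 P301L fragment (15 uM unlabeled plus 0.24 uM Alexa 594-labeled) in 100 mM sodium acetate pH 7 with compound, aggregation induced by 20 uM heparin for 6 hr at 37 C. ThT (30 uM) added for 1 hr, then Alexa 594 FP read.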
Tau fibril ThT = blocks human tau fibril formation measured by thioflavin T; actives 2.1% (n = 270,000); recombinant tau K18 P301L (four-repeat tau fragment), heparin-induced fibrillization, ThT fluorescence; P10636; Potency, µM (doses to about 57.4 µM), for the others: top-dose activity, negative = inhibition, hits mostly inhibitors; AID 1460; also: potency is read from the fitted curve at half-maximal effect; nearly all actives have a fitted effect of over 55% in size
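Heparin-induced fibrillization of the P301L-mutant K18 repeat-domain fragment of human tau was followed by ThT binding in quantitative high-throughput format.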
G9a block = inhibitors of human histone lysine methyltransferase G9a. Q96KQ7. G9a H3K9 monomethylation, AlphaScreen, 2 h. Potency, µM (top dose mostly 102 µM), inactives show at the top dose activity, negative = inhibition, hits mostly inhibitors. actives 8.8% (n = 350,000). AID 504332; also: potency is read from the fitted curve at half-maximal effect; nearly all actives have a fitted effect of over 75% in size
Target sequence (Q96KQ7 913-1193 limits assumed): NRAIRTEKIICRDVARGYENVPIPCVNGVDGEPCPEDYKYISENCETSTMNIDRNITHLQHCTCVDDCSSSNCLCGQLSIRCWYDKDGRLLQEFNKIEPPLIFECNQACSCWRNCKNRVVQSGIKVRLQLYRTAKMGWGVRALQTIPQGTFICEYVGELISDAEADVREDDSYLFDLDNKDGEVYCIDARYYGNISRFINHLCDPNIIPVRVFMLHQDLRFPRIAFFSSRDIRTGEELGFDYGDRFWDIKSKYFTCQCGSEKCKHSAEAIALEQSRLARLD
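Compounds were preincubated with 20 nM G9a for 15 min, after which biotinylated H3K9 peptide (500 nM) and SAM (20 uM) started a 2 h room-temperature reaction. Monomethylated product was quantified by antibody-based AlphaScreen chemiluminescence.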
Coupling enz = inhibits coupling enzyme system, counter-screen for aldolase hits; coupling enzyme system counterscreen, AmpLite Red fluorescence; activity change, negative = inhibition, % at 58.2 µM, hits read low; actives 0.67% (n = 290,000); in the data active = activity change below about -30%
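Coupling enzymes only (glyceraldehyde-3-phosphate) + compound, at 57.5 uM final, 10 min RT; add substrate/coupling/AmpLite Red mix, 20 min RT; fluorescence ex 525/em 598 nm. Actives flag coupling-system interference.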
* hit, by the source's call; ? = inconclusive; · = no result given; [ ] = remark or other dose. Unless noted, calls follow the shape of the dose curve; as a rule, active = well fitted curve in the direction sought with a large enough effect; inconclusive = small, poorly fitted or top-dose-only effect, or another doubt; inactive = no such curve, though single readings can be large; an effect the other way counts as inactive or inconclusive. Unless noted, % is scaled to controls: 0 for no effect and ±100 for the full control effect.

SMILES | Tau fluor counter | Sfp PPTase inh | Tau FP inhib | Tau fibril ThT | G9a block | Coupling enz
CC(C)(C)CN1CCNC(=O)C1CC(=O)N1CCN(c2ccccc2)CC1 (centres undefined) | -9% | -28% | 3% | -13% | 56µM* | -38*
CCC(=O)Nc1sc2c(c1C#N)CC(C)(CC)OC2 (centres undefined) | -1% | 56µM* | 0% | 0% | -16%[12.7 µM] | 1
Cc1cc(=O)n2[nH]c(NCc3ccc(F)cc3)nc2n1 | -15% | · | -4% | -13% | -41%[59 µM] | ·
CC(C)(C)c1ccc(OCCON2C(=O)CCC2=O)c(Cl)c1 | -12% | 12% | 3% | -8% | 9% | -2
CCn1c2ccccc2c2nnc(N3CCN(c4cccc(Cl)c4)CC3)nc21 | 18µM*[quencher] | · | 8% | ? | -41%[59 µM] | ·
COCCn1c(C)cc(C(=O)COC(=O)c2ccc3ncsc3c2)c1C | -6% | 6% | 3% | -17% | 6%[12.7 µM] | 1
C/C(Cn1nnc([N+](=O)[O-])n1)=N\NC(=O)c1ccccc1O | -5% | -7% | 8% | -12% | -5% | -35*
CC[n+]1c(/C=C/Nc2ccccc2)oc2ccccc21 | -4% | -4% | -8% | 8% | 50µM* | -17
Cc1ccc(NC(=O)C2CCN(c3cc(C)nc4c(-c5ccc(Cl)cc5)c(C)nn34)CC2)c(C)c1 | -12% | · | -1% | -7% | 4%[59 µM] | ·
CN1CCN(C(=O)C2CCCN(S(=O)(=O)c3ccc(Br)cc3)C2)CC1 (centres undefined) | · | 15% | · | · | ? | ·
COC1(OC)N=C(NC(=O)Nc2ccccc2)C2(C#N)C(c3ccccc3)C12C#N (centres undefined) | -25% | -91% | ? | 20µM* | · | -1
Cc1c(O)ccc(C(=O)CN2CCN(c3ccc(F)cc3)CC2)c1O | · | 10% | · | · | 45µM* | 1
CC(C)(C)OC(=O)CNC(=O)c1nc[nH]c1C(=O)N1CCNCC1 | · | · | · | · | 22%[2.33 µM] | ·
CCOc1ccc(N2CC(c3nc4ccccc4n3CCCOc3ccc(OC)cc3)CC2=O)cc1 (centres undefined) | -24% | · | 5% | ? | ? | ·
COc1cc2oc(=O)c3c4c(cc5ccc(c1CCN(C)C)c2c53)OCO4 | -11% | -17% | 9% | -15% | · | -15
O=C(NCCSc1ncc(-c2ccc(F)cc2)[nH]1)c1ccco1 | · | · | · | · | 50µM* | ·
Cc1ccc(S(=O)(=O)N2c3ccccc3-c3c(ssc3=S)C2(C)C)cc1 | ? | -2% | -2% | ? | 7.1µM* | 5
COc1ccc(CN(C)CC2CCCN(CCc3ccc(F)cc3)C2)cc1OC (centres undefined) | · | 13% | · | · | -7% | 1
CC(=O)Nc1nc(-c2ccc3c(c2)CC(C)N3C(=O)C2CC2)c(C)s1 (centres undefined) | · | 50µM* | · | · | 25µM* | 0
CO/N=C\[C@@H](NS(=O)(=O)c1ccc(C)cc1)[C@H](C)/C=C\CC(=O)OC | -2%[11.6 µM] | -1% | ? | 4%[11.5 µM] | · | -3
O=C(NC1CCCCCC1)C1c2ccccc2C(=O)N1Cc1ccc(F)cc1 (centres undefined) | -23% | · | 0% | -13% | 24%[59 µM] | ·
O=C1NC2(CCCCCC2)C(=O)N1Cc1ccccc1Br | · | -14% | · | · | -2% | -3
O=C(NCCSc1c[nH]c2ccccc12)C1CC1 | 10% | 4% | 8% | 0% | -8%[59 µM] | -1
COc1ccc(-c2cc(-c3ccccc3O)[nH]n2)cc1 | -5% | -8% | 8% | -18% | 19% | -1
CCOC(=O)C(CS)NCCN[C@@H](CS)C(=O)OCC (some centres undefined) | · | 1.6µM* | · | · | ? | ·
SMILES | Tau fluor counter | Sfp PPTase inh | Tau FP inhib | Tau fibril ThT | G9a block | Coupling enz
COc1ccc(-c2cc(-c3cccs3)c(C#N)c(SCC(=O)NCc3ccccc3)n2)cc1 | 0% | -3% | -10% | -2% | 1% | 2
COCCNC(=O)CN(C(=O)CCC(=O)Nc1ccccn1)c1ccc(F)c(Cl)c1 | ? | 10% | 7% | 6.3µM* | 8% | 2
CC(NC(=O)CSc1n[nH]c(-c2ccccc2Cl)n1)c1nc2ccccc2[nH]1 (centres undefined) | -5% | · | 0% | -1% | 3%[59 µM] | ·
COc1cc2c(cc1OC)CN(C1CC(=O)N(c3c(C)cccc3C)C1=O)CC2 (centres undefined) | -15% | 6% | 10% | -17% | 79µM* | -1
COc1ccc(Nc2ccc(S(=O)(=O)N3CCCCC3)cc2[N+](=O)[O-])cc1 | -23% | -1% | 12% | -16% | 25µM* | -3
COc1ccc2c(c1)C(=O)C(=O)N2 | 3% | -10% | 6% | 8% | -10%[59 µM] | -12
CNC(=O)c1c(C)[nH]c(=S)c(C#N)c1-c1ccco1 | -4% | 8.9µM* | -7% | ? | · | -2
COc1cc(/C=N/NC(=O)c2ccncc2)ccc1OCCN1CCCCC1 | 6% | 13% | 1% | -1% | 5%[59 µM] | 2
O=C(c1cc(-c2ccccn2)nc2ccccc12)N1CCN(c2ncccn2)CC1 | 1% | 9% | -2% | -5% | 0% | 0
Cc1c(Cc2ccccc2)sc(/N=C/c2c(O)ccc3ccccc23)c1C(N)=O | 32µM*[quencher] | 35µM* | ? | 28µM* | 3.2µM* | -12
C[C@H](C(=O)OCO/N=[N+](\[O-])N1CCCC1)c1cccc2ccccc12 | · | 56µM* | · | · | · | -19
O=C1ON=C(c2ccccc2)/C1=C/c1ccc(OS(=O)(=O)c2ccccc2)cc1 | -29% | -27% | 1% | ? | 8.9µM* | 3
COC(=O)N/N=C(C)\C=C\c1ccco1 | -2% | 10% | -2% | -13% | ? | 0
CC(=O)Nc1cccc(C(=O)Nc2cccc(S(=O)(=O)NCc3ccco3)c2)c1 | · | · | · | · | 27%[59 µM] | ·
COc1ccc(NC(=O)N2CCCC3(CCN(S(=O)(=O)c4ccccc4)CC3)C2)cc1 | · | 22% | · | · | 4%[12.7 µM] | 1
COc1cccc(NC(=O)CSc2ccc3nnc(-c4ccccn4)n3n2)c1 | · | 10% | · | · | -19% | ·
COc1ccc(N2CCN(C(=O)COC(=O)CCc3ccccc3OC)CC2)cc1 | · | · | · | · | 11µM* | ·
O=C(Nc1cccc(C(=O)OCc2cc(=O)n3c4c(sc3n2)CCCC4)c1)c1ccc(Cl)cc1 | -14% | · | 1% | ? | -2%[12.7 µM] | ·
CCC(=O)N(Cc1cc(=O)[nH]c2ccccc12)c1ccc(C)cc1 | 2% | -4% | 3% | -2% | · | 4
NC(CSSCC(N)C(=O)O)C(=O)O (centres undefined) | · | 7% | · | · | 26%[59 µM] | -9
CCCCn1c(=O)[nH]c(=O)c2c1nc(CN(C)Cc1cccc(OC)c1OC)n2CCC | · | 50µM* | · | · | 71µM* | 1
CCOC(=O)C(C)NC(=O)c1c(C)oc2ncn(CC(C)C)c(=O)c12 (centres undefined) | -2% | · | -1% | -1% | -7%[59 µM] | ·
COc1cc2c(cc1OC)CN(CC(=O)Nc1ccc(Cl)c(S(=O)(=O)N(C)C)c1)CC2 | -20% | 9% | -6% | 0% | 45µM* | 0
